The campaign covered roughly 320,000 compounds. About 2,100 (0.66%) were called active. About 53% were inconclusive and are not listed. Calls come from the whole dose curve; as a rule, active = well fitted inhibition curve with a large enough effect in the signal ratio, with a control signal flat (not every such curve was filed as active); inconclusive = small, poorly fitted or top-dose-only effect, or effect the other way, or a change in a side signal; inactive = flat fitted curve, though single readings scatter; the % refers to the signal ratio. For the sample, actives were picked, then their nearest neighbours and some compounds at random.

Consider 44 compounds from PubChem BioAssay AID2685 (National Center for Advancing Translational Sciences (NCATS), 2010).
Potency is the fitted concentration of half-maximal effect.

The experiment in a line: qHTS Assay for Lipid Storage Modulators in Drosophila S3 Cells.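 For cell number change: cells counted by Cell Tracker Red CMTPX staining in the red channel.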 For lipid storage change, negative = inhibition: % is set by controls: 0 for no effect and ±100 for the full control effect. To be noted: BODIPY lipid droplet fluorescence, 18-24 h, cells fed with added oleic acid; cell number change: measured here: cell count max response; series mostly up to 46.1 µM; lipid storage change, negative = inhibition: at the top concentration. In outline: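 Drosophila S3 cells got compounds at several concentrations plus oleic acid (400 uM solution). Laser-scanning cytometry with 488 nm excitation read lipid droplets at 500-530 nm and cells at 575-640 nm. Percent activity was relative to 20 uM Triacsin C.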
Take `O=C(O)Cc1sc(Nc2cccc3ccccc23)nc1-c1ccc(Cl)cc1`: the “lipid storage change, negative = inhibition” value is 8.83% (inactive) and the cell number change was 13.4%.
Take `COc1cccc(CNC(=O)C2CCN(S(=O)(=O)N3CCC4(CC3)OCCO4)CC2)c1`: the “lipid storage change, negative = inhibition” value is 22.2% (inactive) and the cell number change is 8.33%.
For the compound `CCOC(=O)C1=C(C)OC(N)=C(C#N)C1c1ccccc1` (configuration not stated), the cell number change came out at 2.6% and the lipid storage change, negative = inhibition was 8.87% [at 9.22 µM] (inactive).
Take `CCN(CC)c1nc(-c2ccc(Cl)cc2)cc(C(F)(F)F)c1C#N`: the “lipid storage change, negative = inhibition” value is 21% (inactive) and the cell number change turned out to be -4.2%.
On to `O=C(COC(=O)CC1CCCC1)Nc1ccc(Cl)cn1`, for which the “lipid storage change, negative = inhibition” value was -8.5% (inactive) and the cell number change was 2.11%.
As for `Cc1ccc(/C=N/N(C)C2=NS(=O)(=O)c3ccccc32)cc1`, the “lipid storage change, negative = inhibition” value was -1.35% (inactive) and the cell number change was 17.1%.
Taken in the same sequence, the figures for `CC(C)(C)NC(=O)/C=C/c1cccc(C(F)(F)F)c1` were 23.9% (inactive) and -3.06%.
Regarding `Cn1cncc1C#Cc1ccc2cc(C3(O)CCCCC3)oc(=O)c2c1`, the “lipid storage change, negative = inhibition” value was 11.5% (inactive) and the cell number change is -13.7%.
Consider `COc1ccccc1-n1cnnc1SCC(=O)N1CCN(C(=O)c2ccco2)CC1`, for which the outcome was inactive and the cell number change is 21.6%.
The matching figures for `N=c1c(S(=O)(=O)c2ccc(Br)cc2)cc2c(=O)n3ccccc3nc2n1C1CCCCC1`: “inactive” and 2.36%.
For the compound `CCCc1cc(=O)oc2c(C)c(OCC(=O)NCCCN3CCOCC3)ccc12`, the call was inactive and the cell number change was 7.37%.
On to `Cc1ccc(-c2nnc(SCC(=O)NC3CC3)o2)cc1`, for which the Potency was 29.1 µM (active) and the cell number change is 10.3%.
As for `CSc1ncc2c(n1)-c1cc(C)ccc1SC2`, the “lipid storage change, negative = inhibition” value was -11.1% (inactive) and the cell number change stood at -11.4%.
With `COc1cccc(-c2cc(C(=O)NCC3CCCO3)c3ccccc3n2)c1` (configuration not stated), the “lipid storage change, negative = inhibition” value was 23.6% (inactive).
`CC1CCCN(C(=O)Cn2c3ccccc3c3nc4n(c(=O)c32)CCS4)C1` (configuration not stated): the Potency was 7.31 µM (active) and the cell number change is -9.4%.
Regarding `CN(Cc1cnn(C)c1)C(=O)c1cc(COc2c(F)cccc2F)on1`, the compound was called inactive and the cell number change was 16.3%.
Regarding `CNC(=O)C1CCC(=O)N1Cc1ccccc1Cl` (configuration not stated), the Potency is 29.1 µM (active) and the cell number change stood at -10.4%.
In the case of `COc1ccc(NC(C)=O)cc1S(=O)(=O)NC(Cc1ccccc1)C(=O)NCc1ccccc1C` (configuration not stated), the Potency was 1.84 µM (active) and the cell number change stood at -19.4%.
For `O=C(CSc1ccc(Cl)cc1)Nc1cccc(-c2nc3ncccc3o2)c1`, the Potency is 1.3 µM (active) and the cell number change is -12.7%.
Consider `O=C(NCc1ccccc1)C(c1ccccc1)N(C(=O)c1csnn1)C1CC1` (configuration not stated), for which the “lipid storage change, negative = inhibition” value was -16.2% (inactive) and the cell number change was found to be 0.427%.
Consider `CCC(C)[C@H](NC(=O)NCc1ccc(Cl)cc1)C(=O)O` (some centres not stated), for which the “lipid storage change, negative = inhibition” value was 0.0506% (inactive) and the cell number change was 4.5%.
Taken in the same sequence, the figures for `Cc1ccc(NC(=O)C2(c3ccccc3)CCOCC2)cc1` were -0.379% (inactive) and 16.3%.
Taken in the same sequence, the figures for `Cc1nnc(SCC(=O)Nc2ccc(N3CCOCC3)cc2)n1-c1ccccc1` were -19.7% (inactive) and -17.5%.
For the compound `CCOC(=O)c1ccc(-c2ccc(/C=N/NC(=O)Cc3nnc(N)s3)o2)cc1`, the compound was called inactive and the cell number change is -10.3%.
With `Cc1ccc(Cl)cc1NC(=O)CNC(=O)N1CC(=O)Nc2ccccc21`, the “lipid storage change, negative = inhibition” value was 3.66% (inactive) and the cell number change was -12.7%.
Taken in the same sequence, the figures for `CCOC(=O)N1CCC(NCCNC(=O)c2ccco2)CC1` were -7.46% (inactive) and -0.499%.
Taken in the same sequence, the figures for `COc1ccc(C2CC(=O)c3sc(NC(C)=O)nc3C2)cc1` (configuration not stated) were -1.03% (inactive) and 20.9%.
The matching figures for `CC(C)(C)c1cc(C(=O)NNc2ccc(OC(F)(F)F)cc2)n(Cc2ccccc2)n1`: 4.79% (inactive) and 8.19%.
With `O=C(CCN1C(=O)/C(=C/c2cccs2)SC1=S)Nc1ccc(C(=O)O)c(O)c1`, the call was inactive and the cell number change was -26.8%.
Regarding `CCCC(=O)Nc1ccc2oc(=O)ccc2c1`, the “lipid storage change, negative = inhibition” value was -2.96% (inactive) and the cell number change was determined as -4.63%.
As for `CCS(=O)(=O)c1ccc2oc(Nc3ccc(C(C)C)cc3)nc2c1`, the “lipid storage change, negative = inhibition” value is -3.92% (inactive) and the cell number change turned out to be 2.93%.
In the case of `CCCCSc1nc2sc3c(c2c(=O)n1-c1ccc(C)cc1)CCN(C)C3`, the “lipid storage change, negative = inhibition” value is -30% (inactive) and the cell number change worked out at 14.8%.
With `CC1(C)N=C(N)N=C(N)N1c1cccc(C(=O)O)c1`, the Potency was 29.1 µM (active) and the cell number change is 9.53%.
As to `CN1CCN(S(=O)(=O)c2cccc(C(=O)Nc3cc(C(F)(F)F)ccc3N3CCCC3)c2)CC1`, the “lipid storage change, negative = inhibition” value was 15.5% (inactive) and the cell number change amounted to 1.88%.
For `COc1cccc(C(=O)Nc2cccc(NC(C)=O)c2)c1`, the “lipid storage change, negative = inhibition” value was 13.3% (inactive) and the cell number change was -21%.
Take `Cc1cc2oc(=O)cc(CNc3ccccc3F)c2cc1O`: the “lipid storage change, negative = inhibition” value is 5.68% (inactive) and the cell number change is -14.4%.
With `COc1ccc(CNC2c3ccccc3-c3ccccc32)cc1OC`, the Potency was 3.66 µM (active) and the cell number change is 14.9%.
As for `COc1ccc(C(C)N2CC34C=CC(O3)C(C(=O)OCC(C)C)C4C2=O)cc1` (configuration not stated), the “lipid storage change, negative = inhibition” value is 2.76% (inactive) and the cell number change was -0.854%.
As for `COc1ccc(S(N)(=O)=O)cc1-c1nnc2c3ccccc3c(C)nn12`, the “lipid storage change, negative = inhibition” value is -0.656% (inactive) and the cell number change is -15.7%.
`COc1ccccc1C(=O)Nc1ccc(Br)c2cccnc12`: the Potency is 1.64 µM (active) and the cell number change was -27.2%.
Turning to `CC(=O)Nc1nc2cc([N+](=O)[O-])ccc2s1`, the “lipid storage change, negative = inhibition” value was 5.34% (inactive) and the cell number change is -7.82%.
Regarding `COC(=O)CSc1nnc(CNS(=O)(=O)c2ccc(Cl)cc2)n1C`, the Potency was 20.6 µM (active) and the cell number change is -22.7%.
With `CCc1ccccc1NC(=O)c1cnc2n(c1=O)CCS2`, the “lipid storage change, negative = inhibition” value was 18.3% (inactive) and the cell number change turned out to be -5.43%.
Taken in the same sequence, the figures for `CCN(CC)C(=O)CC(c1ccc(F)cc1)c1ccco1` (configuration not stated) were 2.63% (inactive) and -17.4%.
